# In PubChem BioAssay:
# Active and inactive are the calls of the source. Unless noted, no rule for the calls is given here.
# Legend:
# [1] = anti-His antibody binders, primary screen, artefact control for SMM control protein annotation, biochemical, small-molecule microarray, 635 nm fluorescence (AID 1128); details: anti-His Alexa647 antibody binding, higher = more signal;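 also: score merges feature fluorescence with signal-to-noise for each printed compound spot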
# [2] = tested on: Human papillomavirus type 1a E7 protein (residues 1-88); test: HPV1a E7 small-molecule binders, primary screen, biochemical, small-molecule microarray, residues 1-88, 635 nm (AID 1129); details: small-molecule microarray binding, fluorescence 635 nm; higher = more signal
# [3] = target: Focal adhesion kinase 1 (Homo sapiens) (UniProt Q05397); test: small-molecule microarray binders of FAK, primary screen, biochemical, 635/667 nm fluorescence, BSA, DTT (AID 1130); details: PTK2 binding, 635 nm fluorescence, higher = more signal;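 also: composite of spot emission at 667 nm and signal to noise over triplicate slides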
# [4] = tested on: Fibrinogen (Alexa647-labelled); test: fibrinogen binders on compound microarrays, profiling panel, artefact control for SMM control-protein annotation, biochemical, small-molecule microarray, 635/667 nm fluorescence (AID 1131); details: fibrinogen-A647 binding fluorescence, higher = more signal;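 also: z-score merges 667 nm fluorescence with per-spot signal-to-noise over triplicate slides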
# [5] = target: Follistatin (Homo sapiens) (UniProt P19883); test: follistatin binders on small-molecule microarrays, primary screen, biochemical, small-molecule microarray, 635/667 nm fluorescence (AID 1132); details: FST binding, 635 nm fluorescence, higher = more signal
# [6] = target: Fibroblast growth factor 2 (Homo sapiens) (UniProt P09038); test: FGF2 binders on small-molecule microarrays, primary screen, biochemical, small-molecule microarray, 635/667 nm fluorescence (AID 1133); details: small-molecule microarray binding, FGF2, fluorescence 635/667; higher = more signal
# [7] = mitochondrial membrane potential change in A549 cells, profiling panel, cell-based, JC-1 fluorescence, basal, 24 h, 100 nL (AID 1138); details: higher = more signal;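 also: A549 lung adenocarcinoma cells under basal conditions with no added stimulus; test concentration not given here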
# Lefty1 = Lefty1 binders on small-molecule microarrays, primary screen, biochemical, small-molecule microarray, 635/667 nm fluorescence (AID 1139); details: small-molecule microarray binding, fluorescence 635/667; higher = more signal
# [8] = tested on: wheat germ agglutinin (Triticum aestivum), Alexa647-labelled; test: wheat germ agglutinin binders on compound microarrays, profiling panel, artefact control for SMM control-protein annotation, biochemical, small-molecule microarray, 635/667 nm fluorescence (AID 1140); details: WGA-A647 binding, 635 nm fluorescence, higher = more signal;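 also: score merges 667 nm feature emission with signal to noise over triplicate slides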
# [9] = target: Luciferin 4-monooxygenase (Photinus pyralis) (UniProt P08659); test: firefly luciferase enzyme inhibitors, primary screen, biochemical, luminescence, purified enzyme, 2006 set (AID 1141); details: SteadyGlo luminescence, 30 min, higher = more signal, called active from +8 up or from −8 down;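 also: cell-free assay with purified firefly luciferase at 100 ng per well in PBS; test concentration not given here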
# [10] = tested on: Wnt5a (protein binding on small-molecule microarray); test: Wnt5a binders on small-molecule microarray, primary screen, biophysical, 635/667 nm fluorescence (AID 1142); details: 635 nm fluorescence, higher = more signal;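 also: fluorescence read at 667 nm with signal to noise per printed feature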
# [11] = cell viability in Huh7 cells, primary screen, cytotoxicity control for HCV replication inhibitor project, CellTiter-Glo luminescence, basal, 48 h (AID 1143); details: Huh7 HCV replicon, higher = more signal, called active from +8 up or from −8 down;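 also: Huh7 hepatoma cells carrying a hepatitis C replication reporter with no stimulus; test concentration not given here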
# [12] = P. aeruginosa biofilm formation inhibitors, primary screen, PAO1 strain, BacTiter-Glo luminescence, LB-PBS (AID 1144); details: 12 h, higher = more signal
# [13] = CREB reporter modulators without forskolin, primary screen, cell-based, PC12, CRE-LacZ reporter, unstimulated (AID 1145); details: no forskolin, luminescence, 4.5 h, higher = more signal, called active from +8 up or from −8 down
# [14] = CREB reporter modulators under forskolin, primary screen, cell-based, PC12, CRE-LacZ reporter, forskolin-stimulated (AID 1146); details: luminescence, 4.5 h, higher = more signal, called active from +8 up or from −8 down;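 also: PC12 cells with 6xCRE LacZ reporter stimulated by forskolin 10 µM; beta-galactosidase reporter signal reflecting CREB driven transcription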
# [15] = target: Streptavidin (Streptomyces avidinii) (UniProt P22629); test: streptavidin binders on small-molecule microarray, primary screen, artefact control for SMM compound annotation, biophysical, 635/667 nm fluorescence (AID 1147); details: streptavidin binding, higher = more signal;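 also: signal reflects streptavidin binding to arrayed compounds as a control protein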
# [16] = small-molecule binders of probe aInhba, primary screen, biochemical, small-molecule microarray, 635/667 nm fluorescence (AID 1148); details: higher = more signal;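 also: score merges 667nm spot fluorescence with signal-to-noise for antibody binding to printed compounds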
# Torsin-1A (Homo sapiens) [17] = target: Torsin-1A (Homo sapiens) (UniProt O14656); test: torsin A binders from cell lysate, primary screen, small-molecule microarray, wild-type, 635/667 nm (AID 1149); details: COS7 hTOR1A-WT lysate, 635 nm fluorescence, higher = more signal
# Torsin-1A (Homo sapiens) [18] = target: Torsin-1A (Homo sapiens) (UniProt O14656); test: small-molecule binders of mutant TOR1A in lysate, primary screen, cell lysate, small-molecule microarray, COS7 lysate, 635/667 nm fluorescence (AID 1150); details: COS7 hTOR1A mutant lysate, 635 nm fluorescence, higher = more signal;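 also: score pools 667 nm emission and signal to noise measuring lysate protein binding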
# [19] = tested on: Sonic hedgehog protein (Shh); test: small-molecule binders of Shh protein, primary screen, biochemical, small-molecule microarray, 635/667 nm fluorescence (AID 1151); details: small-molecule microarray binding, 635 nm fluorescence; higher = more signal;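 also: Shh protein binding to compounds spotted on small-molecule microarray slides; score combines spot fluorescence intensity with signal-to-noise across triplicate slides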
# Luciferin 4-monooxygenase (Photinus pyralis), sequence (P08659 whole entry, looked up): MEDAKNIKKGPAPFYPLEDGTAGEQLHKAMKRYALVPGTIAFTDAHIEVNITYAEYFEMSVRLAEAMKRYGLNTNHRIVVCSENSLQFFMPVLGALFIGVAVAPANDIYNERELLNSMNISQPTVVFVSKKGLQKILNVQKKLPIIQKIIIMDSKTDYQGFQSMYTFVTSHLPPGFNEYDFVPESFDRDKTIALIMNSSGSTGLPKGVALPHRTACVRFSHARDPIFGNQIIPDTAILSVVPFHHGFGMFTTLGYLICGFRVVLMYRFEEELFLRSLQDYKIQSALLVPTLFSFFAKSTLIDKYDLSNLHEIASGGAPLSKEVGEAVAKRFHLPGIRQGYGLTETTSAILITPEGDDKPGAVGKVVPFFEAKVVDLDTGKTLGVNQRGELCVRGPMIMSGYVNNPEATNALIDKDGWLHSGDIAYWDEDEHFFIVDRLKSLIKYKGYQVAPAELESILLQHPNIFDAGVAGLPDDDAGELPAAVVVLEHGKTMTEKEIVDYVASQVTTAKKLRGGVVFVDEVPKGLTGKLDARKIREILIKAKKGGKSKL
# Torsin-1A (Homo sapiens), sequence (O14656 whole entry, looked up): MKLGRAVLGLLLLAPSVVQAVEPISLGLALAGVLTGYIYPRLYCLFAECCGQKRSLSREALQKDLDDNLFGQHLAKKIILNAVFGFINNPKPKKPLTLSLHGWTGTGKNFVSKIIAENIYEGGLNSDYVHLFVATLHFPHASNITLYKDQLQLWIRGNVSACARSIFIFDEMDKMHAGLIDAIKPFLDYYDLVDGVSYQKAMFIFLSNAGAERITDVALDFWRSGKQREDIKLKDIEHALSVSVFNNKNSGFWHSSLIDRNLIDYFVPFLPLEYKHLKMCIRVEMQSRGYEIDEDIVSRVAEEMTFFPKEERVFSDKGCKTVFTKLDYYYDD
# Focal adhesion kinase 1 (Homo sapiens), sequence (Q05397 whole entry, looked up): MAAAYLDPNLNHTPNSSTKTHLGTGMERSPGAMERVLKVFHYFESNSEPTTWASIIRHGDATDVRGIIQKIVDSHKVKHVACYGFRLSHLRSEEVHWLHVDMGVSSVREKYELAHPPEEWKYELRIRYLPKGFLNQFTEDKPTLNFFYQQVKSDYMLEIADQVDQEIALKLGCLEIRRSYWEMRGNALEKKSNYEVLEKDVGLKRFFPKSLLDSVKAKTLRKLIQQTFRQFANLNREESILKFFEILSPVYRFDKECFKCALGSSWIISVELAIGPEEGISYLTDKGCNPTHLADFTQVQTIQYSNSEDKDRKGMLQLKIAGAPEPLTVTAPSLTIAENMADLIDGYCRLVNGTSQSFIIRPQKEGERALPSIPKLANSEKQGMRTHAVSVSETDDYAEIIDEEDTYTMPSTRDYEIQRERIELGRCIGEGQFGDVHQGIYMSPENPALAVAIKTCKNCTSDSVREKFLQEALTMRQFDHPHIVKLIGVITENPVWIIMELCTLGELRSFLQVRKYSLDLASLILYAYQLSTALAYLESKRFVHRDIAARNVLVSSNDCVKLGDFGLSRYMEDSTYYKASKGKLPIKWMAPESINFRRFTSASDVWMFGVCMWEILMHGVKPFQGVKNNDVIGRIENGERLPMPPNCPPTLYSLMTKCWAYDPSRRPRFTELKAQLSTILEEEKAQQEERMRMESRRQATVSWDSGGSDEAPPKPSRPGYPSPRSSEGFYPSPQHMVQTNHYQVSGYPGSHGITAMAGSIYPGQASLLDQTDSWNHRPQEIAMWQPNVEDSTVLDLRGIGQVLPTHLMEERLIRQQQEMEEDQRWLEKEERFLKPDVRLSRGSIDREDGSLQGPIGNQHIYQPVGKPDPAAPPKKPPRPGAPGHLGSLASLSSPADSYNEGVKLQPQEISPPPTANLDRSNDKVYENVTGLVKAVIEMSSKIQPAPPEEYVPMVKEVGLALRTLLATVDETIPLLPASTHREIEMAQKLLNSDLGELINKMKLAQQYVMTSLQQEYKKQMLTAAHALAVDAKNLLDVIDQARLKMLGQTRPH
# Follistatin (Homo sapiens), sequence (P19883 whole entry, looked up): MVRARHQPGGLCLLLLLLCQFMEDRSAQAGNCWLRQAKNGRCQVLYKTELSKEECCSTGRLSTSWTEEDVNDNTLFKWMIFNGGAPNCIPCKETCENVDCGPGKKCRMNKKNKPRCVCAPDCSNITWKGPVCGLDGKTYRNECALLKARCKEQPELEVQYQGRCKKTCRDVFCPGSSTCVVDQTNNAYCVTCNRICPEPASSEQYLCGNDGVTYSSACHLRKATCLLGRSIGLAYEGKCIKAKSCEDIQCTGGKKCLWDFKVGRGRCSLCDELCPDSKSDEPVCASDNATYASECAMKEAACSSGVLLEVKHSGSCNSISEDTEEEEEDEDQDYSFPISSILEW
# Fibroblast growth factor 2 (Homo sapiens), sequence (P09038 whole entry, looked up): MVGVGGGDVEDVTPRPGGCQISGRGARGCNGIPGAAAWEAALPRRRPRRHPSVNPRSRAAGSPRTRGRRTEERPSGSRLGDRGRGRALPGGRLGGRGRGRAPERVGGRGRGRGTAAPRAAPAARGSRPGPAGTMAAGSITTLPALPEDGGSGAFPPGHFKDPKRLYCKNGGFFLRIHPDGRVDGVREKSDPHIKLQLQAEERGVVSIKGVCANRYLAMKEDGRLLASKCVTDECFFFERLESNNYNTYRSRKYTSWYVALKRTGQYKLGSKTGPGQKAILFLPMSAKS
# Streptavidin (Streptomyces avidinii), sequence (P22629 whole entry, looked up): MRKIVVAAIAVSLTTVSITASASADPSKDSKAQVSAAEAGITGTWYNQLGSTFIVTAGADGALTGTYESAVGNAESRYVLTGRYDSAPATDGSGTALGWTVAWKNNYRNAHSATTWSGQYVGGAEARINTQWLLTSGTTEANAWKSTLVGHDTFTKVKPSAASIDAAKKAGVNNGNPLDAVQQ
SMILES,composite z-score [1],composite z-score [2],composite z-score [3],composite z-score [4],composite z-score [5],composite z-score [6],z-score [7],composite z-score (Lefty1),composite z-score [8],z-score [9],composite z-score [10],z-score [11],z-score [12],z-score [13],z-score [14],composite z-score [15],composite z-score [16],composite z-score (Torsin-1A (Homo sapiens) [17]),composite z-score (Torsin-1A (Homo sapiens) [18]),composite z-score [19]
C=CCOC(=O)[C@H]1[C@@H]2C(=O)O[C@@H](c3ccccc3)[C@@H](c3ccccc3)N2[C@@H](c2ccc(OCCOC(=O)[C@@H]3C[C@@H]4C(=O)N[C@@H](CCCCNC(C)=O)C(=O)N4[C@@H]3c3cccc(OCCO)c3)cc2)[C@]12C(=O)Nc1ccccc12,2.81,1.19,0.838,0.276,1.25,1.53,-0.0996,0.581,-0.185,-0.878 (inactive),0.455,-0.08 (inactive),-0.295 (inactive),-0.118 (inactive),-0.656 (inactive),-0.35,-0.0342,1.2,1.3,1.54
CC1CC/C=C\[C@H]2OC34C=CCN(C(C)(C)C)C(=O)[C@H]3N(CCCO)C(=O)[C@@H]4C2C(=O)O1 (stereo not given in full),0.441,-0.137,-0.441,-0.735,-0.404,-0.685,0.0255,-0.842,-0.723,0.477 (inactive),-0.0437,-0.032 (inactive),1.08 (inactive),0.203 (inactive),-0.539 (inactive),-0.561,-0.128,0.62,2.01,-0.757
NC(=O)NCC#Cc1ccc2c(c1)[C@]1(C(=O)N2)[C@H](c2ccc(OCCO)cc2)N2[C@H](c3ccccc3)[C@H](c3ccccc3)OC(=O)[C@H]2[C@@H]1C(=O)NC[C@H](O)c1ccccc1,-0.454,0.542,0.115,0.879,1.25,-0.0515,-1.08,0.395,0.259,0.409 (inactive),-0.138,-2.86 (inactive),0.0532 (inactive),-0.671 (inactive),-0.648 (inactive),0.079,-0.0195,-0.17,-0.288,0.398
O=C(NCc1ccccc1)[C@@H]1c2ccccc2C(=O)N(Cc2ccc(OC(F)(F)F)cc2)[C@H]1c1ccc(CO)cc1,2.71,0.277,0.442,-0.222,0.616,0.0415,2.79,-0.9,-0.416,-0.828 (inactive),-0.134,-0.495 (inactive),0.0274 (inactive),0.208 (inactive),0.129 (inactive),-0.756,0.0102,0.521,0.162,-0.493
CC(C)=CCCC(C)=CC(O)C1C=CC2C(=O)NC(=O)C2N1Nc1ccccn1 (stereo not given),1.97,1.08,-0.097,0.868,1.39,1.7,0.966,1.54,0.73,-1.17 (inactive),0.827,-0.614 (inactive),-0.564 (inactive),-0.333 (inactive),-0.0179 (inactive),0.968,-0.154,1.61,1.53,2.08
[N-]=[N+]=Nc1ccccc1C[C@@]1(C(=O)NCC(O)CO)N=C(c2ccc(OCCCO)cc2)O[C@@H]1c1ccccc1 (stereo not given in full),-0.0048,1.2,0.206,0.54,-0.327,0.0559,1,-0.867,0.436,-2.44 (inactive),0.674,-3.5 (inactive),0.557 (inactive),-0.16 (inactive),-0.57 (inactive),1.45,0.0047,0.744,0.944,-0.538
CO[C@H]1O[C@H](CO)[C@@H](OC(=O)Nc2ccccc2-c2ccccc2)[C@H](OC(=O)Nc2ccccc2)[C@H]1OC(=O)Nc1ccccc1,1.38,1.29,0.508,0.991,1.3,1.86,-1.06,0.719,0.679,-0.849 (inactive),1.32,-3.8 (inactive),-0.589 (inactive),-0.254 (inactive),-2.07 (inactive),0.29,0.122,0.616,1.6,1.1
CCCC[C@H]1C[C@@H]1[C@@H]1N(C(C)=O)[C@H](c2cccc(OC)c2)CC12CC2,-0.101,0.173,0.17,0.832,-0.631,-0.532,0.605,-0.613,0.133,2.15 (inactive),-0.0718,-0.338 (inactive),0.824 (inactive),0.583 (inactive),-0.0157 (inactive),0.361,0.0111,-0.53,0.0852,-0.784
CC(C)c1nc2cc(Br)ccc2c(=O)o1,0.405,0.854,0.224,0.871,0.296,-0.357,0.48,-0.0283,0.834,0.672 (inactive),0.432,-0.232 (inactive),-0.523 (inactive),-0.348 (inactive),-0.524 (inactive),0.632,-0.0736,0.0358,0.244,0.116
O=C1C2C=CC(C(O)C3CCCCC3)N(n3cnnc3)C2C(=O)N1Cc1ccccc1 (stereo not given),-0.526,1.17,0.377,0.983,1.26,0.287,-1.96,1.27,1.26,1.54 (inactive),0.364,-4.7 (inactive),-1.2 (inactive),-0.135 (inactive),-0.233 (inactive),0.203,0.229,0.187,0.64,1.65
